Screening data: PubChem, National Center for Advancing Translational Sciences (NCATS)
Cycloheximide cs: Cycloheximide Counterscreen for Small Molecule Inhibitors of Shiga Toxin; max response, %; cell reporter, cycloheximide protein synthesis inhibition counterscreen; actives 12% (n = 300,000); in the data active = max response mostly above about 13%, no sharp cut-off; inactive = mostly below about 14%; note: read at 38.3 µM for the half of the compounds with a filed dose; 0% is about no effect
FMDV inh: High Throughput Screening for Foot and Mouth Disease Virus Antivirals; Potency, µM (highest dose often 57.9 µM), without a hit: top-dose activity change, negative = inhibition, hits mostly inhibitors; actives 1.2% (n = 410,000); FMDV antiviral cell-based qHTS; calls by dose curve; tested in HEK293T cells; note: read-out not given here; potency is the fitted concentration of half-maximal effect; % is set by controls: 0 for no effect and ±100 for the full control effect; nearly all actives have a fitted effect of over 45% in size
Shiga inhibitor: A qHTS for Small Molecule Inhibitors of Shiga Toxin. inhibition, % at 38.7 µM. actives 9.2% (n = 290,000). Vero cells, Shiga toxin protein synthesis inhibition reporter; in the data active = inhibition mostly above about 28%, no sharp cut-off; inactive = mostly below about 43%; note: 0% is about no effect
Sm TGR inh: qHTS Assay for the Inhibitors of Schistosoma Mansoni Peroxiredoxins. Schistosoma mansoni thioredoxin glutathione reductase (TGR), Q962Y6. Potency, µM (series often up to 114 µM), for the others: at the top dose activity change, negative = inhibition, usual class: inhibitors. purified TGR, DTNB reduction, TNB absorbance 405 nm. actives 3% (n = 360,000); active = well fitted inhibition curve with a large enough effect; inconclusive = small, poorly fitted or top-dose-only effect; inactive = no such curve, though single readings can be large or run the other way; note: potency is the fitted concentration of half-maximal effect; % is set by controls: 0 for no effect and ±100 for the full control effect; nearly all actives have a fitted effect of over 60% in size
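TGR 20 nM + NADPH 100 uM (dispensed conc.), cpd preinc 15 min RT; start with NADPH (500 uM addition) then DTNB (15 mM addition). Kinetic TNB absorbance, 405 nm filter. Four-parameter Hill fit across titration.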
* = called active by the depositor; ? = inconclusive; nt = no result given; [ ] = another dose, or the depositor's remark. Shown are actives, neighbours in structure and some others; about 12% of the full set was active somewhere.

SMILES	Cycloheximide cs	FMDV inh	Shiga inhibitor	Sm TGR inh
COc1ccccc1S(=O)(=O)Cc1ccc(C(=O)NC2CCCCC2)o1	-4	-6%	-20	40µM*
Cc1ccc(-n2ncc(C(=O)NCCCN3CCc4ccccc4C3)c2C2CCN(C(=O)OC(C)(C)C)CC2)cc1C	nt	-13%	nt	-3%
CCOc1ccc(N2C(=O)c3ccccc3C2O)cc1 (configuration not stated)	45	40%	64*	-9%
O=C(Nc1ccccc1)c1cccc(NC(=O)c2ccco2)c1	nt	-14%	nt	nt
N#CCCn1nnc(-c2ccccc2F)n1	-4	-20%	-16	12%
O=c1[nH]c(=O)n(-c2cccc(F)c2)c(O)c1/C=C1\C=Nc2ccccc21	-3	-28%	-6	35µM*
Cc1cc(=O)[nH]c(SCC(=O)Nc2nc(-c3ccccc3)cs2)n1	-3	-29%	19	0%
O=C(NCc1cccs1)C1CC(c2ccc(F)cc2)=NO1 (configuration not stated)	28*	69%	49*	6%
O=C(NCCc1ccncc1)Nc1ccccc1Cl	-1	nt	-11	0%
Cc1cc(C)nc(SCC(=O)Nc2ccc(S(=O)(=O)Nc3ncccn3)cc2)n1	35*	9%	75*	-5%
COc1cccc(Cn2c(=O)n(-c3cccc(Cl)c3)c(=O)c3c4c(sc32)CN(C(C)=O)CC4)c1	nt	-17%	nt	18%
Cc1cc(C)n2c(Nc3ccc4c(c3)OCCO4)c(-c3ccccc3)nc2n1	46*	25%	52*	-3%
CCOC(=O)c1cc(NC(=O)Nc2ccccn2)c(C)nc1C	27*	-8%	37	0%
O=C(CCCSc1ccccc1)Nc1ccc(Cl)c(S(=O)(=O)N2CCOCC2)c1	nt	25µM*	nt	-11%
CC1CCN(c2nc3ccc(C(=O)NCCCN4CCCCC4)cc3s2)CC1	28*	14%	29*	0%
Cc1nc(Sc2ccccc2)c(C#N)cc1-c1ccccc1	28*	20%	50*	95%
Cc1ccc(/C=C/c2nc3ccccc3[nH]2)cc1	nt	8.9µM*	nt	-6%
COc1cccc(N2CCN(C(=O)c3c4c(nc5ccccc35)C(=O)N(C3CCCCC3)C4)CC2)c1	nt	-11%	nt	4%
O=C(Nc1nnc(C2CC2)s1)c1cccs1	51*	40%	100*	-3%
CN(C)C(=S)Nc1nc2ccccc2s1	38*	34%	104*	34%
Cc1ccc(C2=Nc3ccc(Br)cc3C(c3ccncc3)=NN2)cc1	28*	2%	70	4%[57.1 µM]
O=C(Nc1ccc(C(=O)c2ccccc2)cc1)c1ccccc1	56*	18%	148*	11%
CN(C)c1ccc(-c2c(C3C4C=CCCC4(C)C(=O)N3Cc3ccccc3)ccc3ccccc23)cc1 (configuration not stated)	14	nt	13	nt
Cc1ccc(C(=O)N[C@@H](C)CN2C3=NC[C@H](C)N3C[C@H]2Cc2ccc(O)cc2)cc1Br	12	nt	5	50µM*
CC(=O)c1cnn(-c2ccccc2)c1C	5	11%	7	-8%
SMILES	Cycloheximide cs	FMDV inh	Shiga inhibitor	Sm TGR inh
O=C(/C=C/c1ccco1)NC(=S)Nc1ccc(N2CCCC2)cc1	-3	-11%	20	?
CCc1ccccc1NC(=O)CN1C(=O)CCSc2ccc(S(=O)(=O)N3CCCC3)cc21	nt	1%	nt	1%
Cc1cc2c(=O)c(C(=O)c3ccncc3)cn(CC(=O)Nc3cccc(C)c3C)c2cc1C	nt	-12%	nt	-2%
O=C(COC(=O)C1CC2C=CC1C2)Nc1ccccc1F (configuration not stated)	38*	80%	72*	0%
O=C(/C=C/c1ccc([N+](=O)[O-])cc1)/C=C/c1ccco1	38*	nt	73*	4.5µM*
CCCCN(C)CCCNC(=O)C1CCN(c2nc3ccc(CC)cc3s2)CC1	nt	6%	nt	-4%
Cc1cc(C)c2c(N=NN3CCCCC3)[nH]nc2n1	38*	24%	41*	-12%
CCCN1CCC(=O)N(CCSc2ccc(OC)cc2)CC1	9	-5%	11	0%
Cc1ccc2nc(-c3ccc(NC(=O)c4ccccc4S(C)(=O)=O)cc3)sc2c1	nt	24%	nt	10%
Cc1ccc(/C=N/N2CCCCC2)o1	39*	48%	56*	-16%
Clc1ccc2nc(-c3ccccc3)c(CN3CCOCC3)n2c1	12	-11%	55	-3%
CC(=O)Nc1ccccc1OCc1cc(=O)n2c3c(sc2n1)CCCC3	nt	?	nt	1%
O=C(COc1ccc(F)cc1)NCc1ccc2c(c1)CCN2C(=O)c1ccc(F)cc1	nt	0%	nt	1%
CCc1ccc(CNC(=O)c2ccc(NC(=O)N3CCCCc4ccccc43)cc2)cc1	nt	-12%	nt	4%
Cc1ccc(C(=O)N/N=C\c2ccc([N+](=O)[O-])s2)cn1	-2	?	-13	?
CN=C1CC(SC)=C1c1ccc(C)cc1	-1	32µM*	14	-18%
O=S(=O)(c1cccc(-c2csc(N/N=C/c3ccco3)n2)c1)N1CCOCC1	-2	28µM*	26	1%
COc1ccc(N2CCN(C(=O)c3ccc4c(c3)NC(=O)C(CSCc3cccc(F)c3)N4)CC2)cc1 (configuration not stated)	-3	nt	-10	45µM*
NNc1nc2c(F)cccc2s1	84*	20%	77*	-6%
Nc1ccc2nc(SCC(=O)Nc3ccc(N4CCOCC4)c(Cl)c3)sc2c1	21*	-15%	22	-12%
COc1cc(C(=O)NC(=S)Nc2ccccc2N2CCOCC2)cc(OC)c1OC	1	10%	-8	25µM*
COc1ccc(/C=N/NC(=O)c2nonc2N)cc1OC	34*	77%	80*	27%
O=C(CSc1nc2ccccc2s1)N1CCN(C(=O)c2ccco2)CC1	6	?	21	-17%
Cc1occc1-c1nnc(SCC(=O)c2ccc3c(c2)OCCO3)n1CC1CCCO1 (configuration not stated)	23*	-19%	40*	50µM*
CCN1CCN(C(=O)c2cnn3c(C(F)F)cc(-c4ccc(C)cc4)nc23)CC1	-3	-24%	-15	-1%
CCCC(=O)Nc1cccc(NC(=O)Cc2ccc(Cl)cc2)c1	nt	-15%	nt	nt
Cc1ccc(S(=O)(=O)N2CCc3cc(C(=O)Nc4c(C)cccc4C(C)C)ccc32)cc1	nt	-17%	nt	4%
O=C(CCc1ccc(S(=O)(=O)N2CCOCC2)cc1)Nc1nc(COc2ccccc2)cs1	1	14µM*	-17	-6%
COc1ccc(CN2CCC3C=CCC(C(=O)O)C3C2=O)cc1OC (configuration not stated)	-4	nt	-4	nt
CC(Oc1ccccc1)C(=O)Nc1cccc(-c2cn3cccnc3n2)c1 (configuration not stated)	nt	-10%	nt	3%
